Source: PubChem BioAssay (The Scripps Research Institute Molecular Screening Center)
FBW7 activator: human FBW7 E3 ligase activation, primary screen; Q969H0; AlphaScreen FBW7–phospho-cyclin E peptide binding, activator screen; AID 1259310; 0.13% of 650,000 active; normalized activity (activation), % at 26.1 µM; in the data active = normalized activity above about 1.9%;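 note: purified mutant Fbw7 with reduced substrate affinity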
TEAD-YAP block: TEAD-YAP interaction inhibition. AID 1259422. 1.4% of 640,000 active. HEK-TIYL cells, TEAD-Gal4/YAP UAS-luciferase luminescence. inhibition, % at 9.12 µM; in the data active = inhibition above about 32%;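 note: 0% = median of test compound wells and 100% = reference inhibitor wells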
GPR151 ag: human GPR151 activation. 1% of 650,000 active. activation, % at 11.2 µM. PathHunter beta-arrestin GPR151 cells, luminescence; in the data active = activation above about 4.9%;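 note: 0% = median of compound wells and 100% = cells with positive control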
MITF primary: human MITF inhibition, primary screen | O75030 | AlphaScreen MITF homodimerization, bead proximity signal | inhibition, % at 2.6 µM | 0.91% of 650,000 active | AID 1259374; in the data active = inhibition above about 50%;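 note: 0% = vehicle wells with protein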
Target sequence (O75030 whole entry, looked up): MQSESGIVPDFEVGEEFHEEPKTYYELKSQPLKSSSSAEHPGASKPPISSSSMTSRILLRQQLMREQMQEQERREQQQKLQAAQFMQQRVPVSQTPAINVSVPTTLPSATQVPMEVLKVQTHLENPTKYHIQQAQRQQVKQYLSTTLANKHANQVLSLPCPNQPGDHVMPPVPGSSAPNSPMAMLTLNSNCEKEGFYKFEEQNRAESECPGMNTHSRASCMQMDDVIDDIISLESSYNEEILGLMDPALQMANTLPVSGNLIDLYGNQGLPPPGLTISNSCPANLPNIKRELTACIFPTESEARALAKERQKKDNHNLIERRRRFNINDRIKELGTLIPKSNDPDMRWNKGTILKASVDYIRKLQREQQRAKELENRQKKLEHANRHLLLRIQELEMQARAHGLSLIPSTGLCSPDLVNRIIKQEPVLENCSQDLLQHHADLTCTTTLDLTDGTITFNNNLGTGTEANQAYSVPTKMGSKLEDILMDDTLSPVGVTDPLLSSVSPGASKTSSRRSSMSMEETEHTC
* = called active by the depositor. In the library only some 3.4% were active in any assay of this set; here they are far more common.

SMILES	FBW7 activator	TEAD-YAP block	GPR151 ag	MITF primary
CCOC(=O)c1c(-c2cnn(C)c2)ccc2cnc(Nc3ccc(-n4cnc(N5CCOCC5)n4)cc3)nc12	0	98*	-1	21
CCCOc1cc(N2CCN(C(=O)Nc3ccc(OCC)cc3)CC2)nc(C)n1	0	-2	0	12
CSC1SC[C@H]2C(=O)N(C)[C@@H](C(C)C)C(=O)OC[C@@H](NC(=O)c3cnc4ccccc4n3)C(=O)N[C@@H](C)C(=O)N(C)[C@H]1C(=O)N(C)[C@@H](C(C)C)C(=O)OC[C@@H](NC(=O)c1cnc3ccccc3n1)C(=O)N[C@@H](C)C(=O)N2C (stereo partly specified)	0	96*	1	-6
Cc1ccnc(NC(c2cccnc2)c2ccc3cccnc3c2O)c1 (stereo unspecified)	0	20	0	66*
CCC(=O)Oc1ccc2c(c1)O/C(=C\c1cccc(OC)c1)C2=O	0	87*	-1	-5
CCOc1ccc2c(c1)C(=C1SC(C(=O)OC)=C(C(=O)OC)S1)C(=S)C(C)(C)N2C(=O)C(C)CC (stereo unspecified)	0	9	0	20
CCOC(=O)c1ccc(NC(=O)CN2C(=O)CC(C)(C)S(=O)(=O)c3ccccc32)cc1	5.2*	22	-1	5
Cc1cc(C(=O)CSc2nnc3ccccn23)c(C)n1Cc1ccccc1	0	64*	-3	1
O=C(COc1ccc(Br)cc1)Nc1ccc2oc(=O)ccc2c1	0	6	1	4
CCCC(=O)Nc1ccc(NC(=S)NC(=O)c2ccc(OC)cc2)cc1	0	-11	-2	8
COc1ccc(Nc2nc(NCc3ccccc3)c3ccccc3n2)cc1	0	44*	0	3
CC(Oc1ccccc1F)C(=O)Nc1cccc(-c2ccc(N3CCOCC3)nn2)c1 (stereo unspecified)	0	42*	-2	16
COc1ccc(-c2cn3ccccc3n2)cc1	0	66*	-9	5
O=S(=O)(NC1CCCCCC1)c1ccc2c(c1)CCN2	0	0	2	12
COc1ccc(C2=NN(C(=O)c3cc(OC)c(OC)c(OC)c3)C(c3ccc(F)cc3)C2)cc1OC (stereo unspecified)	0	50*	1	-7
COc1ccc(-c2nnc3n2N=C(c2ccc(C)cc2)CS3)cc1OC	0	52*	-2	15
Cc1cc(NC(=O)c2cnc3sc(C)cn3c2=O)no1	0	-33	0	-13
CCOC(=O)C(C)Oc1cc(C)c2c(c1)oc(=O)c1ccccc12 (stereo unspecified)	-1	5	-1	7
Cc1ccc(NC(=O)/C(Cl)=C\c2ccccc2)cc1	1	65*	-4	14
O=C(NCCO)c1ccnc(N2CCN(c3ccccn3)CC2)c1	0	-8	1	9
Oc1c(C(Nc2ccccn2)c2ccccc2F)ccc2cccnc12 (stereo unspecified)	-1	84*	-1	16
CN(C)CCNC(=O)c1ccc(Sc2ccccc2Cl)c([N+](=O)[O-])c1	0	-12	0	-8
CNC(=O)c1cc2cc(Br)ccc2oc1=O	0	-7	-1	0
Oc1ccc(Br)cc1CN1CCN(Cc2cccnc2)CC1	0	5	-1	67*
COc1ccc(OC)c(C2NC(=O)NC(C)=C2C(=O)c2ccc(Cl)cc2)c1 (stereo unspecified)	0	-2	4	1
SMILES	FBW7 activator	TEAD-YAP block	GPR151 ag	MITF primary
O=C1c2ccccc2C(O)N1COc1cccc(F)c1 (stereo unspecified)	0	-14	3	-10
OCc1ccc(-c2cnc3ccc(NCc4ccc5c(c4)OCO5)nn23)cc1	1	58*	-1	11
COc1ccccc1CNC(=O)/C=C/c1cccc([N+](=O)[O-])c1	0	4	-1	6
CCOc1ccccc1N1C(=O)NC2CC1(C)Oc1ccc(Br)cc12 (stereo unspecified)	3.3*	-2	0	-21
COCC(=O)N1CCC(Oc2ccc(C(=O)NCCc3ccccc3)cc2)CC1	0	28	1	-5
Nc1ncnc(N/N=C/c2ccccc2OC(F)F)c1[N+](=O)[O-]	-1	48*	-8	8
O=C(O)c1cccc(NC(=S)N/N=C/c2cccc(O)c2)c1	0	15	1	8
Cc1ccc(-c2cn(-c3ccccc3)c3[n+]2CCCS3)cc1	0	68*	0	16
COc1ccccc1C1CN(CC(=O)N(C)C(C)c2nccs2)Cc2ccccc2O1 (stereo unspecified)	0	-2	-1	-7
CCC(CC)C(=O)N1c2ccccc2C(=C2SC(C(=O)OC)=C(C(=O)OC)S2)C(=S)C1(C)C	0	4	1	55*
Cn1c(=NC(=O)c2cccs2)sc2cc3c(cc21)OCCO3	0	26	0	-14
O=C(COc1ccc(F)cc1)N/N=C/c1ccco1	0	-8	0	-9
COc1ccc(C(=O)N/N=C(\C)CC(=O)NCc2ccco2)cc1	1	-52	-1	24
O=C(Nc1ccccc1C(=O)O)c1cccnc1	0	-6	-3	4
Cc1cc(C)c(S(=O)(=O)N2CCc3ccccc32)cc1[N+](=O)[O-]	0	64*	1	49
